L3MBTL1 block: blocks human L3MBTL1; AlphaScreen L3MBTL1–H3K9me1 peptide binding; AID 485360; Potency, µM (titrated, usually from 57.1 µM), without a hit: top-dose activity, negative = inhibition, usual class: inhibitors; 0.66% of 230,000 active; note: % is set by controls: 0 for no effect and ±100 for the full control effect; nearly all actives have a fitted effect of over 60% in size
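AlphaScreen proximity signal between nickel-chelate acceptor and streptavidin donor beads (final 10 ug/mL) reports binding of 50 nM L3MBTL1 to 75 nM biotin-H3 K9me1 peptide; complex incubated with compounds 30 min at room temperature; cefsulodin titration as control.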
JMJD2A Tudor inh: JMJD2A Tudor domain (human) inhibition; O75164; AlphaScreen JMJD2A-Tudor / H3K4me3 peptide binding; Potency, µM (doses to about 114 µM), without a hit: at the highest dose activity change, negative = inhibition, usual class: inhibitors; 4.4% of 390,000 active; AID 504339; note: % is set by controls: 0 for no effect and ±100 for the full control effect; nearly all actives have a fitted effect of over 50% in size
HP1b binding inh: HP1-beta chromodomain-methylated histone interaction inhibition | P83916 | AlphaScreen HP1-beta / biotin-H3K9me3 peptide binding | Potency, µM (highest dose often 114 µM), inactives show at the highest dose activity change, negative = inhibition, hits mostly inhibitors | 0.56% of 390,000 active; note: nearly all actives have a fitted effect of over 70% in size
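AlphaScreen: HP1-beta (50 nM) preformed 30 min with biotin-H3(1-18)K9me3 peptide (50 nM) in PBS pH 7.4, 0.01% Tween-20. Compound added for 30 min at RT, then streptavidin donor/nickel chelate acceptor beads (10 ug/mL) for 30 min.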
BAZ2B inh: inhibitors of human BAZ2B bromodomain; Q9UIF8; Potency, µM (top dose mostly 114 µM), for the others: at the top dose activity change, negative = inhibition, usual class: inhibitors; AlphaScreen BAZ2B-H3K14Ac peptide displacement; 4.4% of 360,000 active; note: % is set by controls: 0 for no effect and ±100 for the full control effect; nearly all actives have a fitted effect of over 60% in size
Target sequence (Q9UIF8 whole entry, looked up): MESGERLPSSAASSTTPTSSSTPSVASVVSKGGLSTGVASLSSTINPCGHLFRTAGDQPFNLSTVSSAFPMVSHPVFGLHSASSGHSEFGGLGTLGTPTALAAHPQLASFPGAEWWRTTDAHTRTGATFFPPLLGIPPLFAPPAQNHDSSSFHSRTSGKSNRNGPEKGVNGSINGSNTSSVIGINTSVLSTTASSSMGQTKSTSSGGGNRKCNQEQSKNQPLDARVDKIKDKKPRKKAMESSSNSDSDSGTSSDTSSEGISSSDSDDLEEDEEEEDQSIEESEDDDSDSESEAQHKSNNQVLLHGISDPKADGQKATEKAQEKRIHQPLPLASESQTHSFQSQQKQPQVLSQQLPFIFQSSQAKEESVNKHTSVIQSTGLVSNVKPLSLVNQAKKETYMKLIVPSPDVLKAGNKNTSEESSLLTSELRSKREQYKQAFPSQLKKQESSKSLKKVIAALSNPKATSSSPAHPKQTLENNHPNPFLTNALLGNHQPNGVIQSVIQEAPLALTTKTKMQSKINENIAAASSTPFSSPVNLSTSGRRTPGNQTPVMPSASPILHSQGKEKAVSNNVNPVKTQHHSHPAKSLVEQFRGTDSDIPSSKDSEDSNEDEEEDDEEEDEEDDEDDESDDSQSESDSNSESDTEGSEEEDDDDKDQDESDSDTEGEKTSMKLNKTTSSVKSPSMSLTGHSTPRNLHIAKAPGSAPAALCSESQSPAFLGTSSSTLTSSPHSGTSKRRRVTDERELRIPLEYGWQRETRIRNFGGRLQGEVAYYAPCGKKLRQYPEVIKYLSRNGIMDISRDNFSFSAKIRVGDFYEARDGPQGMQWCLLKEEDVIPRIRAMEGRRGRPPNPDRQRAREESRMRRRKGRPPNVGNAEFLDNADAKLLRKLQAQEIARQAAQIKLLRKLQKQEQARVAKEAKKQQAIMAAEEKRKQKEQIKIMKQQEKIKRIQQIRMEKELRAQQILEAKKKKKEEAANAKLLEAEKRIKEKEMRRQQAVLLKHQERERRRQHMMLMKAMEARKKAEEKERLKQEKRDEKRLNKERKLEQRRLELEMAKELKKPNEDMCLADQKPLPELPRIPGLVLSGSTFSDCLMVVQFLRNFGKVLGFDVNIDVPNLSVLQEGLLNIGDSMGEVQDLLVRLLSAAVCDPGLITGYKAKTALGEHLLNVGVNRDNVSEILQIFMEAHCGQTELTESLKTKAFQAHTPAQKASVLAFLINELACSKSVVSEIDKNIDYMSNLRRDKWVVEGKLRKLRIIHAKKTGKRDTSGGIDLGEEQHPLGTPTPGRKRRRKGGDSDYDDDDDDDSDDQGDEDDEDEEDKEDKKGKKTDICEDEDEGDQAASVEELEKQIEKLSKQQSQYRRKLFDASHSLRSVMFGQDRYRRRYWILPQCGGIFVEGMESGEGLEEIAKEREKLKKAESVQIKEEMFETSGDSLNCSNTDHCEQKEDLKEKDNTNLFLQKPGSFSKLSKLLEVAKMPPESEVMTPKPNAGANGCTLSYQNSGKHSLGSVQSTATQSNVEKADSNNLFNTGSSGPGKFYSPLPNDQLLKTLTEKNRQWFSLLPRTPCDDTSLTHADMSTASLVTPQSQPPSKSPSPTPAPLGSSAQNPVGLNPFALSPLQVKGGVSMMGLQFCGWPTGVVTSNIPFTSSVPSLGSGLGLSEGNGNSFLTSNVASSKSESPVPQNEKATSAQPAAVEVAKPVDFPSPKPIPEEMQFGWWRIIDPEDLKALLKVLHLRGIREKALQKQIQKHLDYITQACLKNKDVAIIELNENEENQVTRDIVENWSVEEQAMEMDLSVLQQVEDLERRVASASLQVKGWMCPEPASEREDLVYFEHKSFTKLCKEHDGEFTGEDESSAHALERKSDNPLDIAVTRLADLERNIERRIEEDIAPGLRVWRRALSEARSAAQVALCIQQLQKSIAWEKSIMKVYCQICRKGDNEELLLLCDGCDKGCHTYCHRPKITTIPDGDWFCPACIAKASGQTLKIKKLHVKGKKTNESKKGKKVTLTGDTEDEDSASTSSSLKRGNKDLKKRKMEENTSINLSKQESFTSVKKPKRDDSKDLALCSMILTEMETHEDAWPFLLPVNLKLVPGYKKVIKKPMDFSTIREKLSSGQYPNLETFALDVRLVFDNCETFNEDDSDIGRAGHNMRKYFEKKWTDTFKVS
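AlphaScreen displacement: compounds (up to 110uM) incubated 30 min at room temperature with a preformed 50 nM BAZ2B/50 nM biotinylated H3K14Ac peptide complex in PBS pH 7.4 with Tween-20. Donor and acceptor beads at 10 ug/mL final added, 20 min light-protected before reading.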
PLK1 PBD block: PLK1 (human) polo-box domain binding inhibition. Plk1 PBD binding of FITC phosphopeptide, fluorescence polarization. Potency, µM, inactives show max response, negative = inhibition, most hits filed as inhibitors. 2.8% of 360,000 active. AID 720504; note: series mostly up to about 57 µM; % is set by controls: 0 for no effect and ±100 for the full control effect; nearly all actives have a fitted effect of over 65% in size
VDR inh: inhibitors of human vitamin D receptor; P11473; VDR-SRC2-3 peptide fluorescence polarization, 2 h; Potency, µM, for the others: max response, negative = inhibition, usual class: inhibitors; 0.93% of 400,000 active; note: % is set by controls: 0 for no effect and ±100 for the full control effect
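Two reagent solutions held at 4 deg C in the dark were dispensed, compounds pinned at 23 nl, and the mixture incubated 2 h at room temperature. Read-out: fluorescence polarization of VDR–SRC2-3 peptide binding.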
* hit, by the source's call; [ ] = another dose, or the depositor's remark. A selection: hits, their analogues and other compounds. The true share with any hit is near 6.9%. Calls come from the whole dose curve; as a rule, active = well fitted curve in the direction sought with a large enough effect; inconclusive = small, poorly fitted or top-dose-only effect, or another doubt; inactive = no such curve, though single readings can be large; an effect the other way counts as inactive or inconclusive. Potency is the fitted concentration of half-maximal effect.

How did O=C(O)c1cc(N(Cc2ccccc2O)Cc2cc(O)ccc2O)ccc1O do in these assays?
VDR inh: 50µM*

Results for CCSS(=O)(=O)c1cccc2cccnc12 ?
L3MBTL1 block: -8%; JMJD2A Tudor inh: 1.1µM*; HP1b binding inh: inconclusive; BAZ2B inh: 22µM*; PLK1 PBD block: 2.7µM*; VDR inh: 16µM*

What do the screens show for `Cc1ccc2c(c1)c(-c1ccccc1)nc1nnnn12`?
L3MBTL1 block: -22%; JMJD2A Tudor inh: inconclusive; HP1b binding inh: -1%; BAZ2B inh: -10%; PLK1 PBD block: 24µM*; VDR inh: -9%

Results for CCOC(=O)C1=C(N)OC2=C(C(=O)CC(C)(C)C2)C1c1ccco1 (stereo not drawn) ?
L3MBTL1 block: -7%; JMJD2A Tudor inh: 56µM*; HP1b binding inh: 10%; BAZ2B inh: -19%; PLK1 PBD block: -11%; VDR inh: -14%

How did CCOc1ccc(N(C(=O)c2ccc(Cl)cc2)S(=O)(=O)c2ccc3c(c2)n(C)c(=O)n3C)cc1 do in these assays?
JMJD2A Tudor inh: -29%; HP1b binding inh: 22%; BAZ2B inh: -20%; VDR inh: -9%

Results for CCC(=O)/C=C1/Sc2ccc(OC)cc2N1CCO ?
L3MBTL1 block: -6%; JMJD2A Tudor inh: inconclusive; HP1b binding inh: -21%; BAZ2B inh: -1%; PLK1 PBD block: 13µM*; VDR inh: inconclusive

What do the screens show for `Cc1ccc(-n2c(Cn3nc(C(F)(F)F)cc3C)n[nH]c2=S)cc1`?
JMJD2A Tudor inh: 56µM*; HP1b binding inh: 3%; BAZ2B inh: -25%; PLK1 PBD block: -11%; VDR inh: -23%

Results for CC(=O)Nc1ccc(S(=O)(=O)N2CCN(S(=O)(=O)c3ccccc3)CC2)cc1 ?
L3MBTL1 block: 7%; JMJD2A Tudor inh: 0%; HP1b binding inh: 13%; BAZ2B inh: -3%; PLK1 PBD block: 3%; VDR inh: -2%

How did CN1\C(=C/C=C/C=C/C=[N+](C)C)C(C)(C)c2ccccc21 do in these assays?
L3MBTL1 block: inconclusive; JMJD2A Tudor inh: 50µM*; HP1b binding inh: inconclusive; BAZ2B inh: 11µM*; PLK1 PBD block: 72%; VDR inh: inconclusive

Results for CC[C@H](C)[C@H](NC(=O)CNC(=O)[C@H](CCCNC(=N)N)NC(=O)[C@H](CO)NC(=O)[C@H](C)NC(=O)[C@H](Cc1ccc(O)cc1)NC(=O)[C@H](Cc1c[nH]c2ccccc12)NC(=O)[C@H](C)NC(=O)[C@@H]1CCCN1C(=O)[C@H](CC(N)=O)NC(=O)[C@@H](NC(=O)[C@H](CC(=O)O)NC(=O)[C@@H]1CCCN1C(=O)[C@@H](NC(=O)[C@H](CCCNC(=N)N)NC(=O)[C@@H](NC(=O)[C@H](CCC(=O)O)NC(=O)[C@H](CCSC)NC(=O)[C@H](CO)NC(=O)[C@H](Cc1cnc[nH]1)NC(=O)[C@H](CCCNC(=N)N)NC(=O)[C@H](Cc1cnc[nH]1)NC(=O)[C@@H](NC(=O)[C@H](CCCNC(=N)N)NC(=O)[C@@H](N)CO)[C@@H](C)O)[C@@H](C)CC)[C@@H](C)O)[C@@H](C)CC)C(=O)N[C@@H](CCCNC(=N)N)C(=O)N1CCC[C@H]1C(=O)N[C@H](C(=O)NCC(=O)N[C@@H](CCCNC(=N)N)C(=O)N[C@@H](Cc1ccccc1)C(N)=O)C(C)C ?
VDR inh: -1%

What do the screens show for `Nc1ccc(OCc2ccccc2)cc1[N+](=O)[O-]`?
JMJD2A Tudor inh: 40µM*; HP1b binding inh: inconclusive; PLK1 PBD block: -1%; VDR inh: 3%

What do the screens show for `c1ccc2c(-c3[nH]ncc3CNCCCn3ncc4ccccc43)cccc2c1`?
L3MBTL1 block: -15%; JMJD2A Tudor inh: 20µM*; HP1b binding inh: -17%; BAZ2B inh: inconclusive; PLK1 PBD block: 24µM*; VDR inh: inconclusive

What do the screens show for `O=C1c2sccc2-c2cccc3cccc1c23`?
PLK1 PBD block: -17%

How did O=C(O)Cc1c[nH]c2cccc(O)c12 do in these assays?
L3MBTL1 block: 5.6µM*; JMJD2A Tudor inh: 22µM*; HP1b binding inh: 35µM*; BAZ2B inh: 35µM*; PLK1 PBD block: inconclusive; VDR inh: -15%

How did CCOc1ccc(CCNC(=O)c2ccc(CS(=O)Cc3ccc(Cl)cc3)o2)cc1OCC (stereo not drawn) do in these assays?
JMJD2A Tudor inh: -18%; HP1b binding inh: 36%; BAZ2B inh: -17%; PLK1 PBD block: -3%; VDR inh: -2%

What do the screens show for `O=C(CCc1nnc(CCc2c[nH]c3ccccc23)o1)NC1CCC1`?
L3MBTL1 block: 5%; JMJD2A Tudor inh: -12%[11.4 µM]; HP1b binding inh: -12%; BAZ2B inh: -13%; PLK1 PBD block: 24µM*; VDR inh: inconclusive

What do the screens show for `COc1ccc(C(=O)Nc2ccnn2C2CCN(Cc3ccccn3)CC2)cc1`?
JMJD2A Tudor inh: -10%; HP1b binding inh: 20%; BAZ2B inh: -25%[57.1 µM]; PLK1 PBD block: -17%; VDR inh: 0%

Results for O=C(Nc1nc2ccc(S(=O)(=O)N3CCCCC3)cc2s1)c1ccncc1 ?
L3MBTL1 block: -8%; JMJD2A Tudor inh: -18%; HP1b binding inh: 56%; BAZ2B inh: 23%; PLK1 PBD block: -20%; VDR inh: 14%

How did N=c1c2c(ncn1-c1ccccc1)Oc1ccc3ccccc3c1C2c1ccc2c(c1)OCCO2 (stereo not drawn) do in these assays?
JMJD2A Tudor inh: 22µM*

What do the screens show for `CSc1cccc(NS(=O)(=O)c2ccc3[nH]cc(C(=O)N4CCCCCC4)c(=O)c3c2)c1`?
JMJD2A Tudor inh: -26%; HP1b binding inh: 22%; VDR inh: -24%

What do the screens show for `COc1ccccc1N(C)S(=O)(=O)c1ccc(Cl)c(C(=O)Nc2ccccc2N2CCOCC2)c1`?
JMJD2A Tudor inh: -27%; HP1b binding inh: 25%; PLK1 PBD block: -3%; VDR inh: 11%

How did Cc1cccc(NC(=O)CCc2c(C)nc3nc(CNC(=O)c4cccc(F)c4)nn3c2C)c1 do in these assays?
JMJD2A Tudor inh: 2%; HP1b binding inh: 48%; BAZ2B inh: -2%; VDR inh: 5%

How did Cc1ccc(C)c(NC(=O)CN2C(=O)c3cccnc3Oc3ccc(C)cc32)c1 do in these assays?
JMJD2A Tudor inh: -29%; HP1b binding inh: 21%; BAZ2B inh: -8%; VDR inh: -7%

What do the screens show for `CCCc1nnc(SCc2ccc(OC)cc2)n1N`?
JMJD2A Tudor inh: 14µM*; HP1b binding inh: inconclusive; BAZ2B inh: 4%; PLK1 PBD block: 21µM*; VDR inh: 25µM*

Results for CCN(Cc1ccccc1)C(=O)C1CCN(Cc2ccc(SC)cc2)CC1 ?
L3MBTL1 block: -7%; JMJD2A Tudor inh: 20µM*; HP1b binding inh: inconclusive; BAZ2B inh: -22%; PLK1 PBD block: 3%; VDR inh: 1%

Results for CCOc1ccc(NC(=O)CN2CCN(CC(=O)Nc3ccccc3OC)CC2)cc1 ?
JMJD2A Tudor inh: -4%; HP1b binding inh: 43%; BAZ2B inh: 1%; PLK1 PBD block: 6%; VDR inh: 2%

What do the screens show for `Cc1ccccc1-n1ncc2c([N+](=O)[O-])cc([N+](=O)[O-])cc21`?
L3MBTL1 block: inconclusive; JMJD2A Tudor inh: 56µM*; HP1b binding inh: 40µM*; BAZ2B inh: 32µM*; PLK1 PBD block: -11%; VDR inh: -1%

What do the screens show for `COc1cccc(NC(=O)CN(C)C(=O)c2ccc(OCC3CCCO3)cc2)c1` (stereo not drawn)?
L3MBTL1 block: -3%; JMJD2A Tudor inh: -12%; HP1b binding inh: inconclusive; BAZ2B inh: -4%; PLK1 PBD block: -3%; VDR inh: -19%

What do the screens show for `COc1ccc(N2CCN(S(=O)(=O)c3ccc(C4CCCCC4)cc3)CC2)cc1`?
JMJD2A Tudor inh: -6%; HP1b binding inh: 26%; BAZ2B inh: -7%; VDR inh: 14%

Results for COc1ccc(Cl)cc1N1Cc2ccccc2C1 ?
JMJD2A Tudor inh: -24%; HP1b binding inh: 23%; BAZ2B inh: inconclusive; PLK1 PBD block: -10%; VDR inh: -7%

High-throughput results: PubChem BioAssay, National Center for Advancing Translational Sciences (NCATS)
